Compound activity as filed in PubChem.
Compounds with a hit are over-represented: about 2.4% of the library has one in this group of screens.
D2 PAM-1 – Beta-Arrestin HTS for Positive Allosteric Modulators of the Human D2 Dopamine Receptor: Potentiators. D(2) dopamine receptor (Homo sapiens), P14416. DiscoveRx D2 beta-arrestin cells, luminescence, 90 min; 100% = 57 uM dopamine signal. potentiation, % (concentration not given with the values). 360,000 tested, 0.23% active; in the data active means potentiation above about 50%; inconclusive means mostly about 30% to 49%
Target sequence (P14416 whole entry, looked up): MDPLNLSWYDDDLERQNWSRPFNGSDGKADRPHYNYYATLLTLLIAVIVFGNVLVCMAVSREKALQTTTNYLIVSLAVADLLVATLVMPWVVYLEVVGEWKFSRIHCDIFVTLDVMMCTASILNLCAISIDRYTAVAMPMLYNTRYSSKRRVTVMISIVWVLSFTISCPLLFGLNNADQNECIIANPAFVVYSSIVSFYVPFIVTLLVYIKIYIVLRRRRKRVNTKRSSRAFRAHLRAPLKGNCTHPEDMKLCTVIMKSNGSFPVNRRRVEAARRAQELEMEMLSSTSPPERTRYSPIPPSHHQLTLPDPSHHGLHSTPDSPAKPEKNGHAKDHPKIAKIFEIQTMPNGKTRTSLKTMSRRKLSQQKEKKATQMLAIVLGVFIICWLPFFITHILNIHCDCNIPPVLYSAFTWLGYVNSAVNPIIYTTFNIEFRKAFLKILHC
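PathHunter D2 cells, attached overnight at 37 deg C, received compound in DMSO plus dopamine at EC20 (50 nM final) for 90 min at 37 deg C. Beta-arrestin recruitment was read as luminescence after 1 h with detection reagent at ambient temperature.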
D2 antagonist – HTS Assay for Allosteric Antagonists of the Human D2 Dopamine Receptor: Primary Screen for Antagonists; D(2) dopamine receptor (Homo sapiens), P14416; HEK293 TREx D2 cells, calcium flux, dopamine EC80; inhibition, % at 10 µM; 340,000 tested, 2% active; AID 485344, 2010; in the data active means inhibition above about 30%; inactive means below that, where a call was filed
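In this primary screen, negative modulation is detected by tracking calcium flux after an EC80 dopamine challenge in inducible HEK293 T-REx D2 cells preexposed to test compound for 180 s.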
D2 ag-1 – HTS Assay for Allosteric Agonists of the Human D2 Dopamine Receptor: Primary Screen for Agonists | activation, % at 2 µM | HEK293 T-REx D2 cells, calcium flux agonist mode | 340,000 tested, 0.53% active | AID 485358, 2010;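 active means activation over 3 SD above normal in the single-dose calcium agonist read, cut at about 30% in these data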
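Tetracycline-induced HEK293 T-REx cells with force-coupled D2 receptor, plated overnight at 30 C, loaded with no-wash calcium dye. After a 10 s baseline, compound was pin-added and calcium flux read kinetically for 180 s; calcium rises flagged agonists.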
D2 PAM-2 – HTS Assay for Positive Allosteric Modulators of the Human D2 Dopamine Receptor: Primary Screen for Potentiators. HEK293 T-REx D2, calcium flux, EC20 dopamine potentiation. potentiation, % at 10 µM. 340,000 tested, 0.34% active. AID 485347, 2010;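 active means potentiation over 3 SD above the plate norm, cut at about 30% in these data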
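Tetracycline-induced Hek293 Trex D2 cells, force-coupled to calcium, loaded with no-wash calcium dye. Compound added with 180 s kinetic read for agonism, then EC20 dopamine and a further 180 s read for potentiation.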
D2 ag-2 – Beta-Arrestin HTS for Positive Allosteric Modulators of the Human D2 Dopamine Receptor: Agonists; 360,000 tested, 0.084% active; activation, % (no concentration beside the values); DiscoveRx PathHunter D2 beta-arrestin, luminescence, 90 min; 100% = 57 uM dopamine signal; D(2) dopamine receptor (Homo sapiens), P14416; in the data active means activation above about 40%; inconclusive means between about 15% and that limit
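Agonist mode: compounds alone added to overnight-plated D2 PathHunter cells for 90 min at 37 C, with 57 uM final dopamine (EC100) defining full response. Beta-arrestin recruitment detected by chemiluminescent reagent, read after 1 h at ambient temperature.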
Large screens that a line does not name were inactive.

CC(=O)c1c(NCc2ccccc2)nc(=O)n(-c2ccccc2)c1C	D2 antagonist 39.7
Cc1ccc(SC[C@H](c2ccccc2)N2CCN(CCc3ccccc3)CCC2=O)cc1	D2 antagonist 41
COc1ccc(CNC(=O)c2ccc3c(c2)N(Cc2c(F)cccc2Cl)C(=O)CS3)cc1	none (no result: D2 PAM-1, D2 antagonist, D2 ag-2)
C/C=C(\C)C(=O)OC1[C@H](OC(C)=O)C2(CO)C(CC1(C)C)C1=CCC3C4(C)CCC(O[C@@H]5O[C@H](C(=O)O)[C@@H](O[C@@H]6O[C@H](CO)[C@@H](O)[C@H](O)[C@H]6O)[C@H](O)[C@H]5O[C@H]5O[C@H](CO)[C@@H](O)[C@H](O)[C@H]5O)[C@](C)(CO)C4CCC3(C)[C@]1(C)C[C@H]2O (stereo not given in full)	D2 ag-2 41 (no result: D2 antagonist, D2 ag-1, D2 PAM-2)
Cc1ccc(Cl)cc1NC(=S)N(CCCN1CCN(C)CC1)Cc1cccs1	D2 antagonist 45.1
O=C(c1ccc(N2CCC3(CC2)OCCO3)c([N+](=O)[O-])c1)N1CCOCC1	D2 antagonist 31.2
Cc1ccc(C)c(C(=O)COC(=O)c2ccccc2N2C(=O)C3C4CCC(C4)C3C2=O)c1 (stereo not given)	D2 PAM-2 41
O=C(NCCOCCn1c(=O)oc2ccccc21)Nc1ccc(F)cc1F	none (no result: D2 PAM-1, D2 antagonist, D2 ag-1, D2 ag-2)
Cc1cccc(NC(=S)N(CCCN2CCOCC2)C(C)c2cc3ccccc3o2)c1 (stereo not given)	D2 antagonist 35
COc1ccc(CN2CCn3ncc(C(=O)Nc4cc(C)cc(C)c4)c3C2=O)cc1	D2 antagonist 38
CC(C)(C)C(=O)Nc1ccc2nc(SCCOc3ccccc3Cl)sc2c1	none (no result: D2 PAM-1, D2 antagonist, D2 PAM-2, D2 ag-2)
CCOc1cc(CNc2ccc(N3CCN(C(C)=O)CC3)cc2)cc(Br)c1OC	D2 PAM-1 74.3
Cc1cc2nc(-c3ccc(OCc4ccccc4F)cc3)cc(C(F)(F)F)n2n1	none (no result: D2 PAM-1, D2 antagonist, D2 ag-2)
c1cnc2c(C3NCCc4c3[nH]c3ccccc43)cccc2c1 (stereo not given)	D2 antagonist 36
CC(Cc1ccc(Cl)cc1)N1CCC(n2nccc2NC(=O)C2CCCC2)CC1 (stereo not given)	D2 antagonist 31.1
CN(C(=O)c1ccc(COc2ccccc2Br)o1)c1ccccc1	D2 antagonist 44
COc1ccccc1CNC(=O)CCCNC(=O)c1ccc(Cl)cc1	D2 PAM-2 30
COc1ccc(OC)c(-c2csc(NC(=O)Cn3[nH]c(=O)c4ccccc4c3=O)n2)c1	D2 antagonist 31.9
Cc1cc(=O)[nH]c(SCC(=O)NCC2CCCO2)n1 (stereo not given)	D2 antagonist 34.0
CN1CCN(c2oc(-c3cccs3)nc2S(=O)(=O)c2ccccc2)CC1	none
CCc1ccc(CNC(=O)C2CCCN(c3nn4cc(-c5ccc(F)cc5)nc4s3)C2)cc1 (stereo not given)	none (no result: D2 PAM-1, D2 antagonist, D2 ag-2)
CC(Sc1nnc(-c2cccnc2)n1N)C(=O)N1CCOCC1 (stereo not given)	none
CC(=O)c1ccc(OCCCC(=O)Nc2cc(S(=O)(=O)N(C)C)ccc2C)cc1	none
CCc1ccc(CNC(=O)CN2C(=O)CSc3c2c(C)nn3-c2ccccc2)cc1	none (no result: D2 PAM-1, D2 antagonist, D2 ag-2)
CCN(C(=O)C1CCCN(c2ncnc3c2nc2n3CCCCC2)C1)c1cccc(C)c1 (stereo not given)	none (no result: D2 PAM-1, D2 antagonist, D2 ag-2)
O=C(CSc1nnc(-c2ccccc2)c(-c2ccccc2)n1)NC1CCCC1	none (no result: D2 PAM-1, D2 antagonist, D2 ag-2)
O=c1c2cc(NC(=S)NCCN3CCCCCC3)ccc2nc2n1CCCCC2	none
O=C(NC1CCCC1)C(c1ccc(F)cc1)N(C(=O)Cc1cccs1)c1ccc2c(c1)OCCO2 (stereo not given)	none
COC(=O)C(C)Sc1ccc2nnc(CCNS(=O)(=O)c3ccc(C)cc3)n2n1 (stereo not given)	none
CCOC(=O)C1CCN(CC(O)COc2ccc(S(=O)(=O)N3CCCC3)cc2[N+](=O)[O-])CC1 (stereo not given)	D2 ag-1 36
Fc1ccc(Nc2ncnc3c2nc2n3CCCCC2)c(F)c1	none (no result: D2 PAM-1, D2 antagonist, D2 ag-2)
CC(=O)N1Cc2ccccc2C(C)CC12CCCC2 (stereo not given)	D2 antagonist 31.2
Cc1cccc(N(C(=O)c2sc(C)nc2C)C(C(=O)NCc2ccco2)c2ccccc2)c1 (stereo not given)	D2 antagonist 45.5
CC1CCC(C(C)C)C(OC(=O)COC(=O)c2ccc(=O)[nH]c2)C1 (stereo not given)	none
COc1ccccc1N1CCN(C2CCCN(C(=O)c3cc(C)oc3C)C2)CC1 (stereo not given)	none
COc1ccc(-c2nc3n(c(=O)c2C#N)CCS3)cc1	none (no result: D2 antagonist, D2 ag-1, D2 PAM-2)
O=C(CSCc1ccc(Cl)cc1)NN=C1CCCC1	none
Oc1ccc(CN2CCCCC2)c2cccnc12	none
CCOc1ccc(C(=O)NCc2ccncc2)cc1OCC	D2 antagonist 34.4
CCOC(=O)C1(CC2CC2)CCN(Cc2cn[nH]c2-c2cccc(F)c2)CC1	none
Cc1cccc(C)c1OCC1CNC(=O)O1 (stereo not given)	D2 antagonist 36.1
CCc1ccc(-c2cc(C)no2)cc1S(=O)(=O)NCCc1ccccc1	D2 antagonist 30
COc1ccc(Nc2ncc3c(n2)CC(c2ccc(C)cc2)CC3=O)cc1 (stereo not given)	D2 antagonist 36
Oc1cc2c(cc1CN1CCc3ccccc3C1)OCO2	D2 antagonist 33
O=c1c2cc(NC(=S)NCCCN3CCC(Cc4ccccc4)CC3)ccc2nc2n1CCCCC2	D2 antagonist 51.8
CCN(CC)C(=O)Cn1c(=O)n(Cc2ccc(C(=O)NCCCOC)cc2)c(=O)c2ccccc21	none (no result: D2 PAM-1, D2 antagonist, D2 ag-1, D2 ag-2)
CC1CCN(C(=O)c2ccc(Br)c(S(=O)(=O)N3CCOCC3)c2)CC1	none
Cc1ccc(OCCSc2ncccn2)c(C)c1	D2 antagonist 37
COc1ccc(C(=O)NCC2OCCc3ccccc32)cc1 (stereo not given)	none
CCOC(=O)c1[nH]c(=O)[nH]c1CSc1nc(C)cc(C)n1	D2 antagonist 32
Cc1ccc(CC(=O)NCc2ccc(Cl)cc2)cc1	D2 antagonist 52.6
Clc1cccc(-n2ncc3c(Nc4ccc5c(c4)OCCO5)ncnc32)c1	none (no result: D2 PAM-1, D2 antagonist, D2 ag-2)
Cc1ccc(-n2ncc3c(NC4CCCC4)ncnc32)cc1	none (no result: D2 PAM-1, D2 antagonist, D2 ag-2)
CCOC(=O)CC(NC(=O)c1cc2cc(OC)ccc2oc1=O)c1ccc(OC)cc1 (stereo not given)	none (no result: D2 PAM-1, D2 antagonist, D2 ag-2)
Cc1cc(O)c2c(C)c(CC(=O)N3CCN(C(=O)C4COc5ccccc5O4)CC3)c(=O)oc2c1 (stereo not given)	none
